TWEAK-Fn14 inh = blocks TWEAK-Fn14 interaction in a reporter cell assay. TWEAK-stimulated Fn14 reporter cells, luciferase luminescence, 8 h. inhibition, % at 10 µM. hit rate 2% among 360,000. AID 1159606; in the data active = inhibition above about 50%
LMP1 NFkB inh = Epstein-Barr LMP1 NF-kappaB reporter inhibition. LMP1-induced NF-kappaB luciferase reporter cells, luminescence. inhibition, % at 12.5 µM. hit rate 0.69% among 350,000; in the data active = inhibition above about 41%;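 note: 0% = neutral control wells and 100% = reference inhibitor control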
TROY signal inh = TROY signaling inhibition; AID 1347056; inhibition, % at 10 µM; hit rate 0.98% among 360,000; Q293 LMP1-TROYcd NF-kB luciferase reporter, 4 h;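 active = compounds whose plate-normalised and pattern-corrected inhibition of the luciferase reporter signal at the single screening dose is 50% or more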
PAX8 inh HTS = inhibitors of PAX8 transcriptional activity in RMG-I cells; RMG-I TPO-luciferase reporter, SteadyGlo, 24 h; inhibition, % at 12.6 µM; hit rate 1.2% among 360,000;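 active = mean replicate inhibition at least 60% with every replicate also reaching 60%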;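 note: luciferase light reporting Pax8 driven TPO promoter activity; plate controls were median of neutral control wells for no effect and mitoxantrone controls for full effect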
LGR2 inh = inhibitors of bursicon-induced Drosophila LGR2 receptor cAMP signaling | HEK293 LGR2, CRE-luciferase, bursicon-stimulated, 4 h | AID 720647 | inhibition, % at 9.99 µM | hit rate 0.35% among 380,000;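 active = drop in luminescence signal, shown as inhibition above about 50% in the replicate tests, limit read from the data, passing the limit was not always enough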;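 note: agonist challenge used bursicon conditioned medium at about half maximal strength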
EWS-Fli inh = EWS/Fli transcriptional activity inhibition; inhibition, % at 12.6 µM; A673 NR0B1-luciferase reporter, viability-normalised; hit rate 0.67% among 350,000;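 active = mean inhibition of at least 50% after viability correction, with every replicate also passing that limit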;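 note: firefly luciferase signal divided by Alamar Blue viability fluorescence both relative to DMSO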
* marks the source's active call; other numbers are inactive results; ? = inconclusive; nt = no result shown; ! = repeats disagree. Sampled rows, rich in hits. Any-hit rate of the full collection: about 3.2%.

SMILES	TWEAK-Fn14 inh	LMP1 NFkB inh	TROY signal inh	PAX8 inh HTS	LGR2 inh	EWS-Fli inh
CCCCC1CCC(c2nc(-c3ccccn3)no2)CC1 (stereo not drawn)	56*	-9	25	nt	nt	nt
N#Cc1ccsc1NC(=O)c1cnccn1	-20	-1	-2	24	nt	nt
CO[C@H]1CN(C)C(=O)c2cc(NC(=O)Nc3ccccc3F)ccc2OC[C@H](C)N(Cc2ccccc2C(=O)O)C[C@H]1C	nt	nt	nt	17	-3	5
COc1ccccc1NC(=O)C1CCCN1S(=O)(=O)c1cccc2nsnc12 (stereo not drawn)	-1	-1	-11	nt	nt	nt
COC(=O)CCN1CCc2cc(N=Nc3ccc([N+](=O)[O-])cc3)ccc21	30	9	53*	-80	-81	-89
S=C(Nc1cccc(Cl)c1)Nc1cccc2cnccc12	76*	2	34	nt	nt	nt
O=C(CCN1CCCCC1)NCC[C@H]1CC[C@@H](NS(=O)(=O)c2cccc(F)c2)[C@@H](CO)O1	nt	nt	nt	-7	-10	4
COc1cccc(/C=N/Nc2cc(-n3nc(C)cc3-c3ccccc3)ncn2)c1O	61*	4	26	24	15	nt
C[C@@H]1CN([C@@H](C)CO)C(=O)c2ccccc2-c2ccccc2CO[C@@H]1CN(C)C(=O)c1ccc(F)cc1	nt	nt	nt	-7	0	-20
Cc1[nH]nc2nc(SCC(=O)NC3CCCCC3)n(-c3ccc(Br)cc3)c(=N)c12	-28	-3	29	109*	11	nt
NNC(=O)c1cc(-c2cccs2)nc2ccccc12	-39	2	-4	12	4	1
Cc1cccc(C)c1NC(=O)CNC(=O)c1cn(-c2ccccc2)nc1-c1ccccc1	7	-5	-26	10	-8	nt
O=C(Nc1nc2cc3c(cc2s1)OCO3)C1=COCCO1	101*	73*	70*	33	nt	80*
CC(C)NC(=O)Nc1ccc2c(c1)C(=O)N([C@@H](C)CO)C[C@H](C)[C@H](CN(C)S(=O)(=O)c1cn(C)cn1)OCCCC[C@@H](C)O2	nt	nt	nt	-11	0	-4
CCOc1ccccc1CNC(=O)C1CCCN(c2nnc(C)c3c(C)n(-c4ccccc4)nc23)C1 (stereo not drawn)	11	24	31	81*	-13	63*
O=C(Nc1nc2c(F)cc(F)cc2s1)c1ccccn1	42	44*	36	6	60*	53*
O=C(CCN1C(=O)/C(=C/c2cccs2)SC1=S)Nc1ccc(O)cc1	-24	-4	6	-30	-2	18
CC(=O)Nc1ccc2c(CSc3nnc(-c4cccnc4)n3-c3ccc(C)cc3C)cc(=O)oc2c1	-2	5	4	1	-9	nt
O=C(Nc1ccc(OCc2ccccc2)cc1)Nc1ccccc1C(=O)NCCCN1CCOCC1	89*	2	-28	-16	-25	-22
CC12CCC(=O)N1C(C(=O)OCC(=O)Nc1cccc(S(=O)(=O)N3CCCCCC3)c1)CS2 (stereo not drawn)	-1	-4	24	84*	-4	9
Cn1cnc([N+](=O)[O-])c1S(=O)(=O)c1cccc(Cl)c1	18	-2	64*	83*	2	23
CCCNC(=O)N1CC2(CCN(C(C)=O)CC2)c2c(n(C)c3cc(OC)ccc23)[C@@H]1CO	nt	nt	nt	nt	-15	-4
CC(C)(C)C(=O)Nc1nnc(CSCc2ccccc2F)s1	73*	8	30	nt	nt	nt
COc1ccc(S(=O)(=O)Nc2ccc3c(c2)C(=O)N([C@H](C)CO)C[C@@H](C)[C@@H](CN(C)Cc2ccc(C(F)(F)F)cc2)OCCCC[C@H](C)O3)cc1	nt	nt	nt	105*	-2	11
Cc1ccc(S(=O)(=O)Nc2ccc3c(c2)CC(=O)N([C@@H](C)CO)C[C@H](C)[C@H](CN(C)Cc2ccc(Cl)c(Cl)c2)O3)cc1	nt	nt	nt	6	30	69*
SMILES	TWEAK-Fn14 inh	LMP1 NFkB inh	TROY signal inh	PAX8 inh HTS	LGR2 inh	EWS-Fli inh
Oc1cc(NCc2ccc(F)cc2)cc2cccnc12	-2	12	-12	73*	-4	-5
CCCn1c(NC(=O)c2ccc(Cl)c(S(=O)(=O)N3CCCC3)c2)nc2ccccc21	60*	3	34	46	nt	nt
C[C@@H]1CCCCO[C@H](CN(C)CC2CCCCC2)[C@@H](C)CN([C@H](C)CO)C(=O)c2cc(NC(=O)C3CCCCC3)ccc2O1	nt	nt	nt	-17	17	-1
O=C(Nc1nc2ccccc2[nH]1)C1CC(=O)N(c2ccc3c(c2)OCCO3)C1 (stereo not drawn)	69*	14	36	nt	nt	nt
Cc1noc(C)c1NC(=O)NCC[C@H]1CC[C@@H](NC(=O)Nc2cccc(Cl)c2)[C@@H](CO)O1	nt	nt	nt	1	12	-4
O=C(c1cnccn1)N1CC(=O)N2[C@H](CO)[C@@H](c3ccc(/C=C/c4ccccc4)cc3)[C@H]2C1	nt	nt	nt	-28	10	0
COc1cccc(-c2cc(NC=O)c3ncc(-c4ccc(OC)c(OC)c4)n3c2)c1	10	nt	-4	17	-36	26
Oc1ccc(C[C@H]2CNC(=S)N2CC2CCCN2C[C@H](Cc2ccc(O)cc2)N2C[C@H](Cc3ccccc3)N(CC3CCCCCC3)C2=S)cc1 (stereo partly drawn)	-9	2	6	90*	8	20
C[C@H]1CN([C@@H](C)CO)C(=O)c2cc(C3=CCCC3)cnc2O[C@@H]1CN(C)C(=O)CN1CCOCC1	nt	nt	nt	-5	-9	17
CCn1c2ccccc2c2cc(/C=N/NC(=O)c3ccccc3)ccc21	9	79*	0	nt	nt	nt
COc1cccc(N2CCN(c3ncnc4c3[nH]c3ccc(F)cc34)CC2C)c1 (stereo not drawn)	104*	70*	86*	nt	nt	nt
O=C1C=C(NCc2ccco2)CCC1	-4	11	-18	nt	2	-5
C[C@@H]1CN([C@@H](C)CO)C(=O)Cc2cc(NS(=O)(=O)c3ccc(Cl)cc3)ccc2O[C@@H]1CN(C)C	nt	nt	nt	2	-22	3
CN(C)CC(=O)N1CCCCN2[C@H](CO)[C@H](c3ccc(/C=C/c4ccccc4)cc3)[C@H]2C1	nt	nt	nt	78*	-6	16
Cc1cc(S(=O)(=O)c2ccc([N+](=O)[O-])cn2)ccc1Br	60*	74*	72*	86*	?	36
COc1ccccc1-c1cc(C(F)(F)F)nc(S(=O)(=O)CCCC(=O)NCc2ccc(F)cc2)n1	99*	14	84*	41	23	-7
C[C@H]1CN([C@@H](C)CO)C(=O)Cc2cc(NC(=O)Nc3ccc4c(c3)OCO4)ccc2O[C@@H]1CN(C)CC1CCCCC1	nt	nt	nt	101*	-29	2
CN(C)Cc1c(C(C)(C)O)[nH]c2ccc(C(F)(F)F)cc12	-15	4	-4	-24	-12	1
CCN(CC)Cc1c(O)ccc2c([N+](=O)[O-])c(C)n(-c3ccc(OC)cc3)c12	74*	37	36	nt	nt	nt
CC(C)CNC(=O)c1ccccc1NC(=O)CN(c1ccc2c(c1)OCCO2)S(C)(=O)=O	90*	15	21	nt	-3	nt
